Reference: PubChem BioAssay AID602385 (Sanford-Burnham Center for Chemical Genomics, 2012)
Among all 2,300 compounds or so, about 180 (7.8%) were called active. The list is a sample of the results. Unmarked numbers belong to inactive results.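 The calls were made as follows: active = average inhibition of at least 30% in the single-concentration confirmation test; inactive = the rest.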

Target: DNA (cytosine-5)-methyltransferase 1 (Homo sapiens) (UniProt P26358)
Test: inhibition of human DNMT1, hit confirmation – biochemical, molecular beacon, fluorescence, single concentration (AID 602385)
Settings: DNMT1 molecular beacon HinP1I cleavage, at 10 µM, stronger effect = higher value

Chain of DNA (cytosine-5)-methyltransferase 1 (Homo sapiens) (P26358 504-1616 limits assumed): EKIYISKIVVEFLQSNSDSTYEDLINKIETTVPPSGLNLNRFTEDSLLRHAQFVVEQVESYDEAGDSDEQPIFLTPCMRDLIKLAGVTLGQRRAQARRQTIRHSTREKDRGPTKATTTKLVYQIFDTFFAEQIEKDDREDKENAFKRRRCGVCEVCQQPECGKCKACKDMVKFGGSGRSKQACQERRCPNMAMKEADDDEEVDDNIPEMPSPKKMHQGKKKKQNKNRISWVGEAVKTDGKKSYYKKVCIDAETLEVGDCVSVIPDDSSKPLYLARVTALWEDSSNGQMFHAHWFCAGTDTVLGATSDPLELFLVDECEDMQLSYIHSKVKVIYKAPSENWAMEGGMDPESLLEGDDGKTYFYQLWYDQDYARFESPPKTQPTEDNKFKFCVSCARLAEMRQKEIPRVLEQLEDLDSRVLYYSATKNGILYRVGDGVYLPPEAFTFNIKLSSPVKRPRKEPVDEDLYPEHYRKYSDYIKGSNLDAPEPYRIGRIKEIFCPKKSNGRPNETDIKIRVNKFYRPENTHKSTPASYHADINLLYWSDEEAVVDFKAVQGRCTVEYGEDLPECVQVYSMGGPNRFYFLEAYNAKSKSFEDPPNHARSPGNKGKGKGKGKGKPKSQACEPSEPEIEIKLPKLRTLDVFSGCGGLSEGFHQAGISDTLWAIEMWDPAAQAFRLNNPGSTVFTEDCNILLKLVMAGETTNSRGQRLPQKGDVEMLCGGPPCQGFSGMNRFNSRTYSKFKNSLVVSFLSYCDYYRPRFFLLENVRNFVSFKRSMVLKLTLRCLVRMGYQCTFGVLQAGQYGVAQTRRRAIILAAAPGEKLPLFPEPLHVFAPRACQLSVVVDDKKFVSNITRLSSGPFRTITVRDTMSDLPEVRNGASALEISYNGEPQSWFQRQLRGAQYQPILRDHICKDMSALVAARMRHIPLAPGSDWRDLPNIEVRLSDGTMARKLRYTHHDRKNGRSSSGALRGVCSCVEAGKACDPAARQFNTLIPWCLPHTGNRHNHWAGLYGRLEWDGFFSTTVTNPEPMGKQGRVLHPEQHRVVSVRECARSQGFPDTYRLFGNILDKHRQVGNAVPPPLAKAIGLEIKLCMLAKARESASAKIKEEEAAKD

| Compound | inhibition |
| --- | --- |
| O=C(COC(=O)c1ccc(F)cc1F)Nc1ncccn1 | 2.67% |
| COc1ccc(Cc2nnc(NC(=O)Cc3cccs3)s2)cc1 | 87.7% (active) |
| COc1ccc(C(=O)/C=C/c2ccc(-c3ccccc3)cc2)cc1CSCC(=O)O | 28.4% |
| COc1ccc(Br)cc1/C=N/Nc1ccc(S(=O)(=O)Nc2ccccc2C(=O)O)cc1[N+](=O)[O-] | 97.7% (active) |
| COc1ccc(OCC(=O)NNC(=O)c2ccc(-c3ccccc3)cc2)cc1 | 1.62% |
| COc1ccc2[nH]c(=O)c(-c3noc(-c4ccc(F)cc4)n3)cc2c1 | 0.63% |
| O=C(COC(=O)CCC(=O)c1cccs1)NCc1ccco1 | 3.72% |
| O=C(CCS(=O)(=O)c1ccc(Br)cc1)NCCc1ccc(Cl)cc1 | 3.33% |
| COc1ccc(CC(=O)Nc2ccc(-c3nnc(-c4ccccc4)o3)cc2)cc1 | 3.13% |
| C=CC[C@@H](CC(=O)N[C@H](CO)Cc1ccccc1)C(=O)N[C@@H](COC(=O)[C@@H](CC=C)Cc1ccc(F)cc1)Cc1c[nH]c2ccccc12 | 5.95% |
| N#Cc1ccccc1CN1C(=O)S/C(=C/c2cccn2-c2cccc(C(=O)O)c2)C1=O | 12.5% |
| c1ccc2cc3[nH]c(CN4CCCCC4)nc3cc2c1 | 3.8% |
| O=C(Nc1nc(-c2ccco2)c(-c2ccco2)s1)c1ccco1 | 6.2% |
| O=C(Nc1cccc(F)c1)c1cc(-c2ccco2)nc2ccccc12 | 1.53% |
| NNc1cccc(C=Cc2ccccc2)cc1=O | 1.25% |
| CCc1nn(-c2cc(Oc3cccc4ccccc34)nc(-c3ccccc3)n2)c(N)c1C#N | -0.43% |
| CCc1ccc(NC(=O)CS(=O)CC(=O)NCCCc2ccccc2)cc1 (centres undefined) | 2.37% |
| COc1ccc(Cl)cc1NC(=O)CCS(=O)(=O)c1ccc(Br)cc1 | 21.9% |
| COc1ccc(C(=O)OCC(=O)Nc2cccc(C(C)=O)c2)cc1OC | 5.6% |
| COc1ccc(CC(=O)Nc2ccc(-c3nnc(-c4ccc(C)cc4)o3)cc2)cc1 | -0.08% |
| CC1(C(=O)NS(=O)(=O)c2ccccc2)CCN1C(=O)C/C=C/c1ccccc1 (centres undefined) | 0.79% |
| C=CCn1c(=S)[nH]c2scc(-c3ccco3)c2c1=O | 8.63% |
| C=CCn1c(=NC(=O)c2ccc(S(=O)(=O)N3CCCC3)cc2)sc2cc(NC(C)=O)ccc21 | 1.72% |
| CCOC(=O)c1cccc(NC(=O)C2CCCN(S(=O)(=O)c3cnc[nH]3)C2)c1 (centres undefined) | 1.94% |
| CC1(C)Cc2nc3sc4c(SCC(=O)NC(c5ccccc5)c5ccccc5)ncnc4c3cc2CO1 | 2.65% |
| COc1cccc(C(=O)Nc2ccc(N3CCCC3)cc2)c1 | 20.5% |

| Compound | inhibition |
| --- | --- |
| COc1ccc(NC(=O)CN(C)C(=O)c2cc(C3CC3)nn2-c2ccccc2)cc1 | -1% |
| CCOc1cc(NC(=O)c2ccco2)c(OCC)cc1NC(=O)COc1ccccc1 | 0.94% |
| O=C(Nc1cccc(-c2nc3ccccc3[nH]2)c1)c1ccc(C(=O)Nc2cccc(-c3nc4ccccc4[nH]3)c2)cc1 | 7.67% |
| C/C(=N\Nc1ccc(S(N)(=O)=O)cc1[N+](=O)[O-])c1cccs1 | 1.78% |
| Cc1cc(O)c(C(=O)/C=C/c2c(F)c(F)c(F)c(F)c2F)c(=O)o1 | 15.6% |
| CC(C)(C)N(Cc1ccccc1)C(=O)c1ccncc1 | 0.76% |
| C=CC1=C(C(=O)O)N2C(=O)[C@@H](NC(=O)/C(=N\OCC(=O)O)c3csc(N)n3)[C@H]2SC1 | 4.47% |
| CS(=O)(=O)c1ccc2c(c1)SC1=NC(=O)/C(=C/c3ccco3)C(=N)N12 | 16.9% |
| Cc1nnc(N/N=C/c2cccs2)[nH]c1=O | 2.68% |
| CCN1CCN(Cc2nc3c(c(=O)n(C)c(=O)n3C)n2CC(=O)c2ccccc2)CC1 | 0.76% |
| O=C(CSc1nc2ccccc2c(=O)[nH]1)Nc1nc(-c2ccc(Br)cc2)cs1 | 41.9% (active) |
| CCN1C(=O)c2cccc3c(N)ccc1c23 | 2.42% |
| COc1ccc2c(c1)c(=O)c(C(=O)c1ccc(Cl)cc1)cn2CC(=O)Nc1ccc(F)cc1 | 0.08% |
| Cc1ccc2[nH]c(=O)c(-c3nc4c(C)cccn4c3NCc3ccco3)cc2c1 | -1.18% |
| CN(Cc1nc2ccc(F)cc2[nH]1)Cc1nc(CC2CC2)no1 | 4.53% |
| Cc1ccc(N=C2NC(=O)/C(=C/C=C/c3ccco3)S2)cc1C | 10.4% |
| Cc1ccc(Cc2cncc(O)c2)cc1S(=O)(=O)O | 2.5% |
| Cc1cc2nc(-c3ccco3)c(Cc3cccc(F)c3)n2c(C)c1Br | 7.28% |
| CCNC(=O)C1CCCN(C(=O)c2cc(F)ccc2C)CC1 (centres undefined) | 2.4% |
| O=C(c1ccc(CS(=O)(=O)c2ccccc2)o1)N1CCN(c2ccccc2)CC1 | 0.25% |
| Cc1onc(-c2ccccc2)c1C(=O)Nc1ccccc1C#N | 1.14% |
| CC(Oc1ccccc1)C(=O)Nc1oc(-c2ccco2)c(-c2ccco2)c1C#N (centres undefined) | 1.51% |
| COc1ccc(OC)c(NC(=O)c2cc(-c3cc(F)ccc3OCC3CCCO3)n[nH]2)c1 (centres undefined) | 3.2% |
| CC(=O)Nc1ccc(SCC(=O)NC(=O)c2ccc(Cl)cc2)cc1 | 2.15% |
| O=C(CCN1C(=O)C2C3C=CC(C3)C2C1=O)Nc1ccccc1F (centres undefined) | 1.42% |
| COc1ccc2sc(-c3ccc(S(C)(=O)=O)cc3)c(-c3ccc(C(N)=O)cc3)c2c1 | 2.28% |

| Compound | inhibition |
| --- | --- |
| C=Cc1ccc(C(=O)N2CCCC(CCC(=O)N3CCN(c4ccccn4)CC3)C2)cc1 (centres undefined) | 1.51% |
| O=C(Oc1ccc(-c2nc(-c3ccccn3)no2)cc1)c1ccccc1 | 29% |
| CC(C)(C)NC(=O)CSC(=Nc1ccccc1F)NC#N | 5.5% |
| COC(=O)CCCCC1=CCC2C(=O)C=C(O)C2C1 (centres undefined) | 13.6% |
| CCOc1ccc(CN2CCC(n3nccc3NC(=O)C3CC3)CC2)cc1CO | 4.07% |
| Cc1ccc(C(=O)NNC(=O)c2cc3cc4ccccc4nc3s2)cc1 | 3.71% |
| CCOc1cc(CN2CCCC(CO)(Cc3ccc(F)cc3F)C2)ccc1OC (centres undefined) | 1.12% |
| CC1CN(C(=O)c2ccccc2NS(=O)(=O)c2cccc([N+](=O)[O-])c2)CC(C)O1 (centres undefined) | 1.75% |
| CSc1ccc(CNC(=O)c2ccc(NC(=O)C3=CSCCO3)cc2)cc1 | 5.27% |
| CC(=O)c1ccc(NC(=O)c2ccc3c(Cl)c4c(nc3c2)CCCC4)cc1 | 2.16% |
| Cc1ccc(CNC(=O)CSc2nnc3c(n2)[nH]c2ccc(F)cc23)cc1 | 1.24% |
| CCOC(=O)c1c(NC(=S)NC(=O)/C=C/c2cccs2)sc(C)c1C | 0.76% |
| O/N=C1\CC2(Cc3nonc31)OCCO2 | 2.08% |
| Cc1ccc(-c2nnc(-c3ccc(NC(=O)c4cccs4)cc3)o2)cc1 | 3.86% |
| Cc1ccccc1-n1cc(CNC(=O)CC2C(=O)NCCN2C/C=C/c2ccccc2)cn1 (centres undefined) | 0.15% |
| O=C(COC(=O)c1ccccc1O)NCc1ccco1 | 3.59% |
| Nc1cc2c(cc1Br)-c1ccc(F)cc1C2=O | -0.64% |
| C=C(C)C(=O)Nc1cccc(C2=NOC3(C2)C[C@H](C(N)=O)N(C(=O)C(c2ccccc2)c2ccccc2)C3)c1 (some centres undefined) | 20.2% |
| CCCCCCc1cc2cc(-c3nnc(-c4ccccc4)o3)c(=O)oc2cc1O | 1.72% |
| Cc1ccc2cc(C)c(N3CCC(C)CC3)nc2c1 | 1.43% |
| COc1ccc(-n2c(SCC(=O)Nc3sc4c(c3C#N)CCCC4)nnc2-c2ccc(O)cc2)cc1 | 18.9% |
| c1coc(-c2nc3nc4ccccc4n3nc2-c2ccco2)c1 | 0.83% |
| c1ccc2cc3c(NCCN4CCOCC4)ccnc3cc2c1 | 23.4% |
| O=C(CN1CCCSc2ccccc21)N1CCN(S(=O)(=O)c2cccc(F)c2)CC1 | 2.39% |
| COc1ccc(NC(=O)CCn2ccnc2)c(OC)c1 | 3.76% |
| O=C(COC(=O)/C=C/c1cn(-c2ccccc2)nc1-c1cccnc1)Nc1ccc(Cl)cc1Cl | 1.69% |

| Compound | inhibition |
| --- | --- |
| COc1cc(-c2nnc(NC(=O)CS(=O)(=O)c3ccc(Cl)cc3)o2)cc(OC)c1OC | 7.33% |
| Cc1ccc(/C=C/C(=O)Nc2ccc([N+](=O)[O-])c(NC(=O)/C=C/c3ccc(C)o3)c2)o1 | 40.8% (active) |
| CN(C)/C=C(/C(=O)c1ccc(Cl)cc1)S(=O)(=O)c1ccccc1 | 5.43% |
| O=C(NNc1ccccn1)c1ccc(Cl)nc1 | 0.99% |
| O=C(CCNC(=O)c1ccccc1)NN=Cc1ccc(Br)o1 | 2.65% |
| CCOC(=O)/C(C#N)=C/c1ccc(OCC(=O)Nc2ccccc2)c(OC)c1 | 4.96% |
| CCOc1ccccc1/C=c1\sc2nc(-c3ccco3)nn2c1=O | 5.32% |
| NC(CSC(c1ccccc1)(c1ccccc1)c1ccc(-c2ccccc2)cc1)C(=O)O (centres undefined) | 30.5% (active) |
| O=C(Cn1nnc(-c2ccccc2)n1)N/N=C/c1ccc(-c2ccc(Cl)cc2)o1 | 2.46% |
| CCCCNC(=O)CCn1c(=O)c2ccccc2n(Cc2cc(C)ccc2C)c1=O | 2.63% |
| Cc1ccccc1NC(=O)CN1C(=O)N/C(=C\c2cccn2-c2cccc(C(=O)O)c2)C1=O | 34.7% (active) |
| O=C1CCCC(O)=C1C=NCCc1ccccc1 | 0.99% |
| Oc1c(C(c2ccco2)N2CCC3(CC2)OCCO3)sc2ncnn12 (centres undefined) | 1.28% |
| O=c1[nH]c(/C=C/c2cccc(Br)c2)nc2ccccc12 | 3.81% |
| CCN(C(=O)CSc1nc(N)cc(=O)[nH]1)C1CCS(=O)(=O)C1 (centres undefined) | 4.21% |
| NC1=CC(=O)C(=O)c2cccnc21 | 58.8% (active) |
| O=C(c1cccs1)N1CCC(c2nc3ccccc3s2)CC1 | 1.54% |
| CC(=O)Nc1ccccc1Sc1ccc2c3c(cccc13)C(=O)N(c1ccc(C)cc1)C2=O | 1.49% |
| O=C(COc1ccc(/C=N/NC(=O)c2ccc(O)cc2)cc1)Nc1ccc([N+](=O)[O-])cc1 | 39.5% (active) |
| CN(CCOc1ccccc1)C(=O)c1cc(-c2ccco2)nc2ccccc12 | 3.76% |
| CCOC(=O)N1CC=C2C(C#N)=C(N)C(C#N)(C#N)[C@H](c3cccs3)[C@H]2C1 | 9.81% |
| Cc1ccc(-c2cc(C(=O)NCc3cn(C)nc3C)c3cc(Br)ccc3n2)cc1 | 8.12% |
| CCC/C=C(\CCC)C(NC(=O)Cc1ccccc1)c1ccc(C(=O)OC)cc1 (centres undefined) | 1.76% |
| COc1ccc(/C=C2\SC(=N)N(c3ccc(F)cc3)C2=O)cc1 | -0.37% |
| O=C(COc1ccc([N+](=O)[O-])cc1)Nc1ccc(N2CCCC2)cc1 | 6.61% |
| CCOC(=O)C(NC(=O)CC(C)C)(Nc1sc2c(c1C(N)=O)CCCC2)C(F)(F)F (centres undefined) | 38.7% (active) |
